# Data: PubChem BioAssay AID1159569 (Broad Institute, 2015)
# Entries with a potency or affinity are not part of this list. Results filed as inconclusive are left out. The source made the active and inactive calls. How the calls were made is not given here.
# Assay: toxicity to human HepG2 hepatoma cells – cell-based, plate reader, dry powder samples, cytotoxicity control, dose response (AID 1159569)
smiles,measurement,value
OC[C@H]1Nc2ccc(C#Cc3cccnc3)cc2[C@H]2NCC[C@H]21,outcome,inactive
